Compound activity from PubChem BioAssay.
Hits are enriched below; roughly 19% of the tested compounds scored in any of these assays.
HT1080NT lethal: kills 2HG-producing HT-1080-NT fibrosarcoma cells; HT-1080-NT fibrosarcoma viability, CellTiter-Glo ATP luminescence, 48 h; Potency, µM (series often up to 46.1 µM), for the others: at the top dose activity, negative = less viability, actives largely listed as cytotoxic; hit rate 1.6% among 360,000; AID 686970;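 note: NT is the 2HG producing partner of a matched IDH1 knockdown line; potency is the fitted concentration of half-maximal effect; 0% = DMSO-treated cells and -100% = media-only wells without cells; nearly all actives have a fitted effect of over 55% in size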
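HT-1080-NT; 750 cells/well; 5% FBS RPMI; 48 h compound, 37 degrees C; CellTiter-Glo luminescence; curve fitting and curve-class assignment.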
TDP1 cell CPT: DT40-hTDP1 cell growth loss with CPT; hit rate 12% among 420,000; chicken DT40 Tdp1-/-;hTDP1 cells + 20 nM CPT, ATP luminescence, 48 h; Potency, µM (series often up to 46.2 µM), inactives show at the top dose activity change, negative = growth inhibition, actives largely listed as inhibitors; note: potency is the fitted concentration of half-maximal effect; nearly all actives have a fitted effect of over 55% in size
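Chicken DT40 Tdp1-/- cells complemented with human TDP1, 400 cells/well, exposed to compounds plus 20 nM camptothecin for at least 48 h at 37 C; viability read as ATP content by CellTiter-Glo luminescence.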
DT40 TDP1 no CPT: qHTS for Inhibitors of human tyrosyl-DNA phosphodiesterase 1 (TDP1): qHTS in cells in absence of CPT; hit rate 15% among 420,000; Potency, µM (doses to about 46.2 µM), inactives show at the highest dose activity change, negative = growth inhibition, hits mostly inhibitors; DT40 Tdp1-/- hTDP1 cells, no CPT, ATP luminescence, 48 h; note: potency is the fitted concentration of half-maximal effect; nearly all actives have a fitted effect of over 55% in size
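No-CPT arm: Tdp1-/-;hTDP1 DT40 cells (400/well) plus compounds, incubated ≥48 hr at 37 °C. Readout CellTiter-Glo luminescence.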
HT1080 IDH1KD tx: toxicity to HT-1080 IDH1 knockdown cells (counter line) | Potency, µM (top dose mostly 46.1 µM), for inactives: at the highest dose activity, negative = toxicity, usual class: cytotoxic | hit rate 2% among 360,000 | HT-1080 IDH1 knockdown viability, ATP luminescence, 48 h;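 note: potency is the fitted concentration of half-maximal effect; 0% = DMSO wells and -100% = cell-free medium wells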
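Luminescent ATP read-out (CellTiter-Glo, 10 min at room temperature) after 48 h compound exposure at 37 °C gave viability of IDH1-knockdown HT-1080 cells. Activity was normalised to DMSO and cell-free wells, then fitted as concentration-response curves.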
IL1B secr inh: inhibitors of inflammasome signaling (IL-1 beta secretion); THP-1 LPS/ATP IL-1B secretion, AlphaLISA, 16 h; hits give low values; AID 743279; activity change, % at 57.5 µM; hit rate 4.7% among 360,000; in the data active = activity change below about -50%; inconclusive = mostly about -30% to -49%
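THP-1 cells pretreated 1 hr with compounds (up to 57.5 uM final), then stimulated with LPS (250 ng/mL final) plus ATP (1.25 mM final); secreted IL-1B measured by AlphaLISA after 16 hr, decreased signal indicating inhibition.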
Starred values were filed as active, the others as inactive; i = inactive; ? = inconclusive; . = not tested or not shown. Unless noted, calls come from the whole dose curve; as a rule, active = well fitted curve in the direction sought with a large enough effect; inconclusive = small, poorly fitted or top-dose-only effect, or another doubt; inactive = no such curve, though single readings can be large; an effect the other way counts as inactive or inconclusive. Unless noted, % is set by controls: 0 for no effect and ±100 for the full control effect.

SMILES | HT1080NT lethal | TDP1 cell CPT | DT40 TDP1 no CPT | HT1080 IDH1KD tx | IL1B secr inh
COc1ccc(CNCCC(c2ccccc2)c2ccc(OC(C)C)cc2)cc1OC (configuration not stated) | 21µM* | 23µM* | 23µM* | 18µM* | .
O=C(CN1C2CCCC1CC(NC(=O)C1CCCCC1)C2)NCc1ccc(F)cc1 (configuration not stated) | 9% | ? | 16µM* | 2% | 0
NNC(=O)CNC(c1ccccc1)c1cc(Br)ccc1NC(=O)c1cccc(Cl)c1 (configuration not stated) | -7% | ? | ? | -13% | -20
Cc1nnc2ccc(N3CCCCC3)nn12 | 12% | 27% | -6% | 17% | 24
COc1ccc(NS(=O)(=O)c2ccc(N3CCOCC3)c(NC(=O)c3ccc(F)cc3)c2)cc1 | ? | 8.2µM* | 13µM* | ? | -12
CCN(CC(=O)Nc1cc(S(=O)(=O)N2CCCCC2)ccc1C)Cc1ccccc1 | -2% | 21µM* | 18µM* | ? | -14
Cc1cccc(NC(=O)CN2CCN(C(=O)C3CCC3)CC2)c1C | -2% | -21% | -1% | -2% | 26
Cc1nn(S(=O)(=O)c2ccc(Cl)cc2)c(C)c1Sc1ccc([N+](=O)[O-])cc1 | 15% | 16µM* | 16µM* | 11% | -10
C=CCOC(=O)C1=C(C)OC(N)=C(C#N)C1c1ccc2c(c1)OCO2 (configuration not stated) | 2% | 26µM* | 16µM* | 6% | 18
CC(=O)c1ccc(OCc2cc(C(=O)N(C)Cc3ccon3)no2)cc1 | -2% | -24% | -27% | -1% | 4
CC1CC(C)CN(CCCNC(=O)CN2C(=O)c3cccnc3Oc3ccc(Cl)cc32)C1 (configuration not stated) | -5% | -23% | -3% | -10% | ?
CCn1c(=O)c2sccc2n2c(CCCC(=O)N3CCN(c4cccc(Cl)c4)CC3)nnc12 | . | 18µM* | 16µM* | . | .
O=C(N/N=C/c1ccc(Br)s1)c1ccccc1[N+](=O)[O-] | -18% | 0% | -28% | -13% | -4
Cc1ccccc1C(=O)NC1CCN(Cc2ccccc2)CC1 | 3% | 0% | 1% | -1% | 57
O=C(CN1CCN(c2ncccn2)CC1)Nc1ccccc1-n1cccc1 | 0% | ? | 13µM* | 5% | -23
COC(=O)[C@@]1(Sc2ccc(C)cc2)CC(=O)N(c2ccc3c(ccn3C)c2)[C@@H]1c1ccccc1 | -15% | ? | ? | -17% | 38
CCOC(=O)c1ccccc1NC(=O)COC(=O)CSC(C)C(=O)Nc1cc(C)on1 (configuration not stated) | 8% | 5% | 7% | 5% | i
COc1ccc2c(c1)cc1c(=O)n(CC(=O)NCCc3ccccc3)nc(C)n12 | . | 0% | -12% | . | .
O=C1C=CC(=O)N1c1ccc(OC(F)F)cc1 | ? | 0.41µM* | 0.65µM* | 16µM* | -91*
COc1ccc(S(=O)(=O)Nc2cc3[nH]c(=O)oc3cc2C)cc1 | ? | ? | ? | ? | 19
CCN(CC)S(=O)(=O)c1ccc2c(c1)nc(CCC(=O)Nc1ccc(N3CCOCC3)cc1)n2C | -1% | 6% | -30% | -25% | -5
CC(C)N(C)c1ncnc2c1ncn2[C@H]1CN(Cc2ccco2)C[C@@H](CO)O1 | 7% | 2% | 9% | 1% | 1
CCc1nn(CC(=O)NC(C)CC)c(=O)c2cc3occc3n12 (configuration not stated) | . | -14% | -13% | . | .
Clc1cccc(-c2nc(NCCN3CCOCC3)c3ccccc3n2)c1 | ? | ? | ? | ? | -86*
Cc1nn(-c2ccc([N+](=O)[O-])cc2)c2c1C(c1cccc(Br)c1)N1C(=N2)C(=O)Nc2ccccc21 (configuration not stated) | 2% | 2.6µM* | 3.3µM* | 1% | 3
SMILES | HT1080NT lethal | TDP1 cell CPT | DT40 TDP1 no CPT | HT1080 IDH1KD tx | IL1B secr inh
CSc1nnc(NC(=O)c2nc(S(=O)(=O)Cc3ccccc3)ncc2Cl)s1 | 21µM* | 12µM* | 16µM* | 23µM* | -100*
Cc1cccc(N2CCN(S(=O)(=O)c3c(C)[nH]c(C)c3C(=O)N3CCCC3)CC2)c1C | -2% | ? | ? | -5% | -20
N#CSCC(=O)c1cccc2ccccc12 | ? | 4.6µM* | 4.6µM* | ? | -61*
CC(C)OC(=O)c1cccnc1N1CCN(c2cccc(Cl)c2)CC1 | -1% | ? | 16µM* | 4% | 19
CC1(C)C2CCC(C2)C1(C)NC(=O)CNC1CCCCC1 (configuration not stated) | -4% | ? | 10µM* | 5% | ?
CC1CCN(C(=O)Nc2cccc(NC(=O)N3CCC(C)CC3)c2)CC1 | -2% | -6% | 5.2µM* | 4% | ?
COc1ccc(N2COC3c4cccc5cccc(c45)C32)cc1 (configuration not stated) | 4% | 5.8µM* | 8.2µM* | 4% | -10
C[C@H](CO)N1C[C@H](C)[C@@H](CN(C)Cc2cccc(C(F)(F)F)c2)OCc2cnnn2CCCC1=O | 3% | ? | ? | 3% | -3
Cc1ccc(S(=O)(=O)c2nc(-c3ccccc3Cl)oc2NCCCN2CCOCC2)cc1 | -3% | ? | 26µM* | 15% | i
CCOC(=O)C1CCCN(C(=O)c2ccc3ccccc3c2)CC1 (configuration not stated) | -2% | ? | ? | 6% | 17
COc1cccc(NC(=O)CCNS(=O)(=O)c2ccc3c(c2)CCCC(=O)N3)c1 | . | 2% | -14% | . | .
[O]=[Bi][O][Bi]=[O] | . | 0% | 1% | . | .
COc1cc(SC#N)ccc1N=Cc1c(C)[nH]n(-c2ccc(C)cc2C)c1=O | 1% | 21µM* | 15µM* | -12% | -97*
CC(C)(C)N1C(=O)c2ccc(C(=O)Nc3ccc(O)cc3)cc2C1=O | ? | ? | 16µM* | ? | ?
CN1CCC(N(C)C(=O)c2ccc(Cl)c(S(=O)(=O)N3CCOCC3)c2)CC1 | -5% | -28% | 0% | -1% | -3
COc1ccc(NC(=O)Cn2c(=O)n(CC(=O)NCc3ccco3)c(=O)c3ccccc32)cc1OC | 12% | -20% | -5% | 12% | 30
